Laboratory results taken from PubChem BioAssay (NCI).
This is part of a sample that, as a whole, favours compounds with a hit. Of some 79,000 tested, about 15% had one in any assay. A number with no mark means an inactive call. The source made the active and inactive calls. Cut-off read from the data, not from the text of the source: active = growth inhibition above about 70%; inactive = the rest.

Experiments:
[1] = NCI Yeast Anticancer Drug Screen. Data for the rad52 strain (AID 147);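 note: 0% = growth of vehicle-treated control cultures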; conditions: S. cerevisiae rad52 mutant growth inhibition, stronger effect = higher value
Outline: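 Growth of repair-deficient yeast cells was compared between compound-treated and vehicle-treated cultures to give percent inhibition.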

[2] = NCI Yeast Anticancer Drug Screen. Data for the wt1 strain (AID 149);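 note: 0% = growth of vehicle-treated wt1 cultures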; conditions: S. cerevisiae wt1 strain (SPY 50644) growth inhibition, stronger effect = higher value
Outline: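 Growth inhibition read against vehicle controls after compound exposure of the wt1 yeast strain.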

[3] = NCI Yeast Anticancer Drug Screen. Data for the rad50EPP+ strain (AID 151);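 note: 0% = growth of vehicle-treated control cultures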; conditions: S. cerevisiae rad50 mutant strain, stronger effect = higher value
Outline: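 Measured: growth inhibition of rad50EPP+ yeast. Reference: vehicle-treated controls. Screen uses strains with defined genetic alterations in DNA damage repair or cell cycle control.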

[4] = NCI Yeast Anticancer Drug Screen. Data for the rad50 strain (AID 155);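 note: 0% = growth of vehicle-only cultures of the same strain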; conditions: S. cerevisiae rad50 strain growth inhibition, stronger effect = higher value
Outline: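 Readout: growth inhibition relative to vehicle-treated cultures. Compound exposure was carried out in a genetically defined yeast strain deficient in DNA damage repair.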

[5] = NCI Yeast Anticancer Drug Screen. Data for the mec2-1 strain (AID 157); conditions: S. cerevisiae mec2-1 strain, stronger effect = higher value
Outline: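 Compounds were applied to mec2-1 yeast cells. Their growth was then compared with that of vehicle-treated cultures to give growth inhibition.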

[6] = NCI Yeast Anticancer Drug Screen. Data for the rad14 strain (AID 159);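 note: 0% = growth of vehicle-treated control cultures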; conditions: S. cerevisiae rad14 strain growth inhibition, stronger effect = higher value
Outline: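 Growth inhibition vs vehicle controls; genetically altered yeast strain (DNA damage repair defect) treated with test compounds.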

[7] = NCI Yeast Anticancer Drug Screen. Data for the sgs1 mgt1 strain (AID 161);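 note: 0% = growth of cultures given vehicle only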; conditions: S. cerevisiae sgs1 mgt1 strain, stronger effect = higher value
Outline: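 Percent growth inhibition was derived by comparing compound-exposed mutant yeast with vehicle-exposed cultures. The strain carries alterations in DNA damage repair.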

[8] = NCI Yeast Anticancer Drug Screen. Data for the CLN2oe strain (AID 163);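 note: 0% = growth of vehicle-only control cultures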; conditions: S. cerevisiae CLN2oe strain, stronger effect = higher value
Outline: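 Cells of an engineered yeast line with disturbed cell-cycle regulation are treated with compound. Inhibition of growth is then calculated relative to the vehicle-treated reference.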

[9] = NCI Yeast Anticancer Drug Screen. Data for the cln2 rad14 strain (AID 165);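 note: 0% = growth equal to vehicle treated cultures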; conditions: S. cerevisiae cln2 rad14 strain, stronger effect = higher value
Outline: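 Strain: cln2 rad14 yeast, altered in cell cycle control and DNA damage repair. Read-out: growth inhibition vs vehicle.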

[10] = NCI Yeast Anticancer Drug Screen. Data for the bub3 strain (AID 167); conditions: S. cerevisiae bub3 mutant strain, stronger effect = higher value
Outline: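 Readout: yeast growth inhibition, expressed relative to vehicle-only wells. The test organism is a mutant strain from a panel with lesions in DNA repair or checkpoint genes.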

[11] = NCI Yeast Anticancer Drug Screen. Data for the wt2 strain (AID 169);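 note: 0% = growth of vehicle-treated yeast cultures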; conditions: S. cerevisiae wt2 strain growth inhibition, stronger effect = higher value
Outline: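 Growth of compound-treated yeast is measured and expressed as inhibition relative to vehicle-only controls.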

[12] = NCI Yeast Anticancer Drug Screen. Data for the mlh1 strain (AID 171);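 note: 0% = growth of vehicle-treated control cultures of the same strain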; conditions: S. cerevisiae mlh1 strain growth inhibition, stronger effect = higher value
Outline: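 Test agents were incubated with yeast bearing a defined DNA damage repair or cell cycle control alteration; values are growth inhibition normalised to vehicle-treated cultures.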

[13] = NCI Yeast Anticancer Drug Screen. Data for the sgs1 strain (AID 173);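 note: 0% = growth of vehicle-only control cultures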; conditions: S. cerevisiae sgs1 mutant, stronger effect = higher value
Outline: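 Strain with an altered DNA repair or cell cycle pathway exposed to compound. Growth then measured. Value = inhibition versus vehicle control.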

[14] = NCI Yeast Anticancer Drug Screen. Data for the mlh1 rad18 strain (AID 175); conditions: S. cerevisiae mlh1 rad18 strain growth inhibition, stronger effect = higher value
Outline: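 A repair-deficient yeast strain is exposed to test compound, and growth is scored relative to vehicle-treated controls.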

[15] = NCI Yeast Anticancer Drug Screen. Data for the rad18 strain (AID 177); conditions: S. cerevisiae rad18 mutant growth inhibition, stronger effect = higher value
Outline: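 DNA-repair-defective yeast; compound treatment; growth inhibition scored against vehicle.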

[16] = NCI Yeast Anticancer Drug Screen. Data for the mgt1 strain (AID 153); conditions: S. cerevisiae mgt1 mutant growth inhibition, stronger effect = higher value
Outline: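 Compounds were applied to mgt1 mutant yeast, and growth was then compared against vehicle-treated control cultures to give percent inhibition.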

[17] = at 5.0 µM (retest, dose inferred, filed as 0.5)
[18] = at 50.0 µM (retest, dose inferred, filed as 5.0)

In the case of `[N-]=[N+]=C1C(Cl)=C(Cl)C(Cl)=C1Cl`, the growth inhibition ([1]; at 1.2 µM) is reported as -1%, the growth inhibition ([1]; at 3.7 µM) is reported as 17% and the growth inhibition ([1]; at 11.0 µM) is reported as 63%. The growth inhibition ([1]; at 33.0 µM) was 99% (active), the growth inhibition ([1]; at 100.0 µM) was 99% (active) and the growth inhibition ([2]; at 1.2 µM) was -3%. For the same molecule, the growth inhibition ([2]; at 3.7 µM) was -2%, the growth inhibition ([2]; at 11.0 µM) was 44% and the growth inhibition ([2]; at 33.0 µM) was 97% (active). For the same molecule, the growth inhibition ([2]; at 100.0 µM) was 99% (active), the growth inhibition ([3]; at 1.2 µM) was 1% and the growth inhibition ([3]; at 3.7 µM) was 6%. For the same molecule, the growth inhibition ([3]; at 11.0 µM) was 32%, the growth inhibition ([3]; at 33.0 µM) was 83% (active) and the growth inhibition ([3]; at 100.0 µM) was 98% (active). The growth inhibition ([4]; at 1.2 µM) was 6%, the growth inhibition ([4]; at 3.7 µM) was 8% and the growth inhibition [4, 17] was 62%. The growth inhibition ([4]; at 11.0 µM) was 65%, the growth inhibition ([4]; at 33.0 µM) was 99% (active) and the growth inhibition [4, 18] was 96% (active). The growth inhibition ([4]; at 50.0 µM) was 99% (active), the growth inhibition ([4]; at 100.0 µM) was 99% (active) and the growth inhibition ([5]; at 1.2 µM) was 1%. It also gave a growth inhibition ([5]; at 3.7 µM) of 2%, a growth inhibition [5, 17] of 15% and a growth inhibition ([5]; at 11.0 µM) of 59%. The growth inhibition ([5]; at 33.0 µM) was 99% (active), the growth inhibition [5, 18] was 98% (active) and the growth inhibition ([5]; at 50.0 µM) was 99.5% (active). For the same molecule, the growth inhibition ([5]; at 100.0 µM) was 99% (active), the growth inhibition ([6]; at 1.2 µM) was 1% and the growth inhibition ([6]; at 3.7 µM) was 5%. The growth inhibition ([6]; at 11.0 µM) was 44%, the growth inhibition ([6]; at 33.0 µM) was 99% (active) and the growth inhibition ([6]; at 100.0 µM) was 99% (active). For the same molecule, the growth inhibition [7, 17] was 20%, the growth inhibition [7, 18] was 95% (active) and the growth inhibition ([7]; at 50.0 µM) was 99.2% (active). The growth inhibition ([8]; at 1.2 µM) was -2%, the growth inhibition ([8]; at 3.7 µM) was 2% and the growth inhibition ([8]; at 11.0 µM) was 50%. The growth inhibition ([8]; at 33.0 µM) was 99% (active), the growth inhibition ([8]; at 100.0 µM) was 99% (active) and the growth inhibition [9, 17] was -6%. The growth inhibition [9, 18] was 97% (active), the growth inhibition ([9]; at 50.0 µM) was 98.8% (active) and the growth inhibition ([10]; at 1.2 µM) was -8%. The growth inhibition ([10]; at 3.7 µM) was 1%, the growth inhibition [10, 17] was 11% and the growth inhibition ([10]; at 11.0 µM) was 62%. The growth inhibition ([10]; at 33.0 µM) was 98% (active), the growth inhibition [10, 18] was 97% (active) and the growth inhibition ([10]; at 50.0 µM) was 99% (active). The growth inhibition ([10]; at 100.0 µM) was 99% (active), the growth inhibition ([11]; at 1.2 µM) was 0% and the growth inhibition ([11]; at 3.7 µM) was 0%. The growth inhibition ([11]; at 11.0 µM) was 48%, the growth inhibition ([11]; at 33.0 µM) was 99% (active) and the growth inhibition ([11]; at 100.0 µM) was 99% (active). It also gave a growth inhibition ([12]; at 1.2 µM) of 6%, a growth inhibition ([12]; at 3.7 µM) of -1% and a growth inhibition ([12]; at 11.0 µM) of 48%. The growth inhibition ([12]; at 33.0 µM) was 99% (active), the growth inhibition ([12]; at 100.0 µM) was 99% (active) and the growth inhibition ([13]; at 1.2 µM) was -1%. The growth inhibition ([13]; at 3.7 µM) was 19%, the growth inhibition ([13]; at 11.0 µM) was 64% and the growth inhibition ([13]; at 33.0 µM) was 99% (active). The growth inhibition ([13]; at 100.0 µM) was 99% (active), the growth inhibition [14, 17] was 33% and the growth inhibition [14, 18] was 97% (active). For the same molecule, the growth inhibition ([14]; at 50.0 µM) was 99.1% (active), the growth inhibition ([15]; at 1.2 µM) was 3% and the growth inhibition ([15]; at 3.7 µM) was 13%. The growth inhibition ([15]; at 11.0 µM) was 62%, the growth inhibition ([15]; at 33.0 µM) was 98% (active) and the growth inhibition ([15]; at 100.0 µM) was 99% (active).

`Cc1ccc2c(c1)C1(C)c3cc(C)ccc3SP1S2` (stereo unspecified) gave a growth inhibition ([1]; at 1.2 µM) of 20%, a growth inhibition ([1]; at 3.7 µM) of 22% and a growth inhibition ([1]; at 11.0 µM) of 20%. For the same molecule, the growth inhibition ([1]; at 33.0 µM) was 51%, the growth inhibition ([1]; at 100.0 µM) was 55% and the growth inhibition ([2]; at 1.2 µM) was 19%. For the same molecule, the growth inhibition ([2]; at 3.7 µM) was 9%, the growth inhibition ([2]; at 11.0 µM) was 25% and the growth inhibition ([2]; at 33.0 µM) was 26%. The growth inhibition ([2]; at 100.0 µM) was 36%, the growth inhibition ([3]; at 1.2 µM) was 4% and the growth inhibition ([3]; at 3.7 µM) was 7%. The growth inhibition ([3]; at 11.0 µM) was 17%, the growth inhibition ([3]; at 33.0 µM) was 47% and the growth inhibition ([3]; at 100.0 µM) was 50%. For the same molecule, the growth inhibition ([16]; at 1.2 µM) was 10%, the growth inhibition ([16]; at 3.7 µM) was 3% and the growth inhibition ([16]; at 11.0 µM) was 9%. For the same molecule, the growth inhibition ([16]; at 33.0 µM) was 37%, the growth inhibition ([16]; at 100.0 µM) was 43% and the growth inhibition ([4]; at 1.2 µM) was 17%. For the same molecule, the growth inhibition ([4]; at 3.7 µM) was 11%, the growth inhibition [4, 17] was -4% and the growth inhibition ([4]; at 11.0 µM) was 18%. The growth inhibition ([4]; at 33.0 µM) was 39%, the growth inhibition [4, 18] was 51% and the growth inhibition ([4]; at 50.0 µM) was 71.7% (active). For the same molecule, the growth inhibition ([4]; at 100.0 µM) was 54%, the growth inhibition ([5]; at 1.2 µM) was 11% and the growth inhibition ([5]; at 3.7 µM) was 21%. For the same molecule, the growth inhibition [5, 17] was -12%, the growth inhibition ([5]; at 11.0 µM) was 18% and the growth inhibition ([5]; at 33.0 µM) was 30%. For the same molecule, the growth inhibition [5, 18] was 17%, the growth inhibition ([5]; at 50.0 µM) was 40.1% and the growth inhibition ([5]; at 100.0 µM) was 30%. For the same molecule, the growth inhibition [7, 17] was 6%, the growth inhibition [7, 18] was 54% and the growth inhibition ([7]; at 50.0 µM) was 63%. It also gave a growth inhibition ([8]; at 1.2 µM) of 15%, a growth inhibition ([8]; at 3.7 µM) of -13% and a growth inhibition ([8]; at 11.0 µM) of -14%. The growth inhibition ([8]; at 33.0 µM) was 25%, the growth inhibition ([8]; at 100.0 µM) was 4% and the growth inhibition [9, 17] was 28%. The growth inhibition [9, 18] was 71% (active), the growth inhibition ([9]; at 50.0 µM) was 52.9% and the growth inhibition ([10]; at 1.2 µM) was 23%. It also gave a growth inhibition ([10]; at 3.7 µM) of 18%, a growth inhibition [10, 17] of -3% and a growth inhibition ([10]; at 11.0 µM) of 20%. For the same molecule, the growth inhibition ([10]; at 33.0 µM) was 22%, the growth inhibition [10, 18] was 59% and the growth inhibition ([10]; at 50.0 µM) was 42.8%. It also gave a growth inhibition ([10]; at 100.0 µM) of 42%, a growth inhibition ([11]; at 1.2 µM) of 13% and a growth inhibition ([11]; at 3.7 µM) of 1%. The growth inhibition ([11]; at 11.0 µM) was 18%, the growth inhibition ([11]; at 33.0 µM) was 36% and the growth inhibition ([11]; at 100.0 µM) was 50%. It also gave a growth inhibition ([12]; at 1.2 µM) of -5%, a growth inhibition ([12]; at 3.7 µM) of -22% and a growth inhibition ([12]; at 11.0 µM) of -3%. It also gave a growth inhibition ([12]; at 33.0 µM) of 26%, a growth inhibition ([12]; at 100.0 µM) of 39% and a growth inhibition ([13]; at 1.2 µM) of 6%. It also gave a growth inhibition ([13]; at 3.7 µM) of 4%, a growth inhibition ([13]; at 11.0 µM) of 18% and a growth inhibition ([13]; at 33.0 µM) of 46%. The growth inhibition ([13]; at 100.0 µM) was 51%, the growth inhibition [14, 17] was 4% and the growth inhibition [14, 18] was 74% (active). It also gave a growth inhibition ([14]; at 50.0 µM) of 46.9%, a growth inhibition ([15]; at 1.2 µM) of 8% and a growth inhibition ([15]; at 3.7 µM) of -3%. The growth inhibition ([15]; at 11.0 µM) was 7%, the growth inhibition ([15]; at 33.0 µM) was 27% and the growth inhibition ([15]; at 100.0 µM) was 52%.
